Measured values from PubChem BioAssay AID588664 (The Scripps Research Institute Molecular Screening Center, 2011).
Out of some 360,000 compounds screened, about 1,400 (0.39%) were called active. Shown is part of a subset that was picked to be rich in actives. Unmarked numbers belong to inactive results. Cut-off read from the data, not from the text of the source: active = inhibition above about 5% (passing the limit was not always enough); inactive = the rest.

biological target: Tyrosine-protein kinase ABL1 (Homo sapiens) + Ras and Rab interactor 1 (Homo sapiens) (UniProt P00519+Q13671); test: disruptors of human Abl and Rin1 association – biochemical, TR-FRET, primary screen (AID 588664); details: TR-FRET Rin1/Abl binding, at 7.35 µM, hits give high values
Sequence (P00519 whole entry, looked up): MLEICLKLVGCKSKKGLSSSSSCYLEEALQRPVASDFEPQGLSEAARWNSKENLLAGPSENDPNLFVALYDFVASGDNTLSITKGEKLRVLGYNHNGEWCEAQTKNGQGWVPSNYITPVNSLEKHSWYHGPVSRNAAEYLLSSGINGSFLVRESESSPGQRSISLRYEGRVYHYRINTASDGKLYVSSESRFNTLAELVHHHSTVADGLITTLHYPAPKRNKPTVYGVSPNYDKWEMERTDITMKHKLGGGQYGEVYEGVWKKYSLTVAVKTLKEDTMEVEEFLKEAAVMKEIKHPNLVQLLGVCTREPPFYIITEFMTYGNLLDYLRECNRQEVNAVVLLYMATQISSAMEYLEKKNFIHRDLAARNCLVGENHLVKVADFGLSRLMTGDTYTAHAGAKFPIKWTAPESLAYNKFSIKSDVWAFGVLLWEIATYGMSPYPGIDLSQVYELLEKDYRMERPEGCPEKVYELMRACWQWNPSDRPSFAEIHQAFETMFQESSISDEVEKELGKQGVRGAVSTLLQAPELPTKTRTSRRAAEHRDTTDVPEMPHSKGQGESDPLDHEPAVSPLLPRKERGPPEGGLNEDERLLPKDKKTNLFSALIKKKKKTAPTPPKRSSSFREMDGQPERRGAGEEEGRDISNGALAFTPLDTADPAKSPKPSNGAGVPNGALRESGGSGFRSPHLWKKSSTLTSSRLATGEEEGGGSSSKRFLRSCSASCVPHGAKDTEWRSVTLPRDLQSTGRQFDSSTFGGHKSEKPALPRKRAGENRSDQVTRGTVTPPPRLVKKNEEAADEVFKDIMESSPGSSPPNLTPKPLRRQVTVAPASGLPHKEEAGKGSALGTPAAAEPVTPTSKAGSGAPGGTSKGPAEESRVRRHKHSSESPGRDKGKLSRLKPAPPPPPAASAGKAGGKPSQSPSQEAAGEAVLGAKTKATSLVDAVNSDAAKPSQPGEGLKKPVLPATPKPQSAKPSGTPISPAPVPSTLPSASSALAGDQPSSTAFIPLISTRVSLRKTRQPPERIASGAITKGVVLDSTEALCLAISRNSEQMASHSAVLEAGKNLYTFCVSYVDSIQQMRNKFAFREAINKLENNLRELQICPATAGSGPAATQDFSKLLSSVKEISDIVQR
Sequence (Q13671 whole entry, looked up): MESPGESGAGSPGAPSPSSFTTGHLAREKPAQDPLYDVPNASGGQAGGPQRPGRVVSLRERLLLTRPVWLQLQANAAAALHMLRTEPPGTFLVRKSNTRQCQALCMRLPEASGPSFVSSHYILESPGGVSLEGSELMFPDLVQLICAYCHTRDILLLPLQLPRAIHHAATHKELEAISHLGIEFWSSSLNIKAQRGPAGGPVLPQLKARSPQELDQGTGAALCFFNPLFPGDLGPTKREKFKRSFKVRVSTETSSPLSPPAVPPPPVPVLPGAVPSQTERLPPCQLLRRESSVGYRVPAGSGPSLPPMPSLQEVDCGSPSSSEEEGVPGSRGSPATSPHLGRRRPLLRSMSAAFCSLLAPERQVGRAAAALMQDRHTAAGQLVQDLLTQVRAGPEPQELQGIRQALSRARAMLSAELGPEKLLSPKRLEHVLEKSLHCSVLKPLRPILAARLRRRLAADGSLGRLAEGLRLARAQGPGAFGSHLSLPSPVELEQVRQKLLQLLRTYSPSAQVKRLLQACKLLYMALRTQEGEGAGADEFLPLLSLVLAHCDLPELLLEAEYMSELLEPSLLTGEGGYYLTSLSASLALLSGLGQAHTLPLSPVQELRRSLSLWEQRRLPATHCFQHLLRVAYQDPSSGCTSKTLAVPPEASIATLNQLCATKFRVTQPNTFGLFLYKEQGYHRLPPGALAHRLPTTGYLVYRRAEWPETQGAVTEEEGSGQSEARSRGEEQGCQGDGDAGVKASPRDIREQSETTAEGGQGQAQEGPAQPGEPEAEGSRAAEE

SMILES | inhibition
Cc1ccc(S(=O)(=O)NCCC(=O)NNC(=O)C2COc3ccccc3O2)cc1 (stereo not drawn) | -0.47%
COc1cccc(COC(=O)C2CCN(S(=O)(=O)c3ccc(Cl)cc3)CC2)c1OC | 3.29%
COc1ccc(NC(=O)CSc2nnc(-c3ccccc3F)n2C2CC2)cc1S(N)(=O)=O | -3.31%
C#CCOCCOCCOCCNc1nc(N2CCN(C(=O)C(Cc3ccc(O)cc3)n3cc(C(N)CC(C)C)nn3)CC2)nc(N2CCN(C(=O)C(Cc3ccc(O)cc3)n3cc(C(N)C(C)CC)nn3)CC2)n1 (stereo not drawn) | 14.3% (active)
CC(C)Cn1c(N2CCN(C(=O)/C=C/c3ccccc3)CC2)nc2ccccc21 | 0.97%
CCOCCCNC(=S)Nc1ccc2nc(N3CCN(CC)CC3)cc(C)c2c1 | -3.64%
Cc1cc(C(F)(F)F)nn1CC(=O)N1CCCC1 | -1.33%
Cc1cccc(C)c1NC(=O)CSc1nc2c([nH]1)c(=O)n(C)c(=O)n2C | 0.29%
CCOC(=O)N1CCN(Cc2oc(CO)cc(=O)c2O)CC1 | 1.56%
Cc1nn(CC#N)c(=O)n1N(C)c1ncc(C(F)(F)F)cc1Cl | 2.69%
CCOC(=O)N1CCN(C(=O)C2CCN(c3ncnc4c3sc3cccc(F)c34)CC2)CC1 | 18.2% (active)
Cc1ccc(S(=O)(=O)CCC(=O)OCC(=O)N(C)C2CCS(=O)(=O)C2)cc1 (stereo not drawn) | 6.74%
O=C(CN1CCN(c2ccc(Cl)cc2)CC1)NCc1cccs1 | -1.08%
CSc1ccc(/C=C/C(=O)NC23CC4CC(CC(C4)C2)C3)cc1 | -0.46%
Cc1cccc(CN2CCN(C3CN(Cc4ccccc4)S(=O)(=O)C3)CC2)c1 (stereo not drawn) | 5.69%
Cc1ccccc1CN1C[C@@H]2C[C@@H](c3cn(C)nc3-c3ccccc3)N3CCC[C@@]23C1=O | -1.71%
Cc1cc2ccccc2n1CCNC(=O)COc1ccc2ccccc2c1 | 7.69% (active)
Cc1cccc(N(C)C(=O)CN2C(=O)COc3ccc(S(=O)(=O)N4CCCCCC4)cc32)c1 | 9.47% (active)
Cc1ccccc1N1CCN(CC(=O)NCc2ccc(Cl)cc2)CC1 | 1.14%
Cc1cc(NC(=O)CSCC(=O)NC(C)c2ccccc2)no1 (stereo not drawn) | 9.74% (active)
CN(CC(=O)Nc1ccc(S(=O)(=O)N2CCCC2)cc1)Cc1ccc(Cl)c(Cl)c1 | -4.78%
Cc1cccc(C)c1NC(=O)CN1CCN(c2ccc(F)cc2)CC1 | 2.38%
Cc1nn(Cc2ccccc2)c(C)c1C(=O)N1CCN(CC(=O)Nc2ccccc2Cl)CC1 | 2.44%
